Compound activity from PubChem.
ATXN2 expr inh – inhibitors of ATXN2 expression. HEK-293 ATXN2-luciferase reporter, luminescence, 24 h. Potency, µM (highest dose often 57 µM), usual class: inhibitors. hit rate 0.72% among 360,000. AID 1745845; further: nearly all actives have a fitted effect of over 55% in size
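ATXN2-luciferase reporter cells (luciferase flanked by upstream and downstream ATXN2 gene portions) were treated 24 h at 37 °C with compounds at up to 57 uM. SteadyGlo luminescence gave expression; GF-AFC fluorescence gave viability.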
HepG2 tox – counter-screen for TGF-b inhibitors: cytotoxicity in HepG2 cells; HepG2 CAGA-GFP viability, ATP luminescence, 18 h; hit rate 0.76% among 410,000; Potency, µM (highest dose often 46.1 µM), actives largely listed as cytotoxic
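HepG2 CAGA-GFP cells (1000/well, DMEM with 1% FBS) received compound, then TGF-beta at 500 pg/mL final, and were incubated 18 hours at 37 degrees C. Viability was read by CellTiter-Glo luminescence. Media-only wells were set as complete cell-killing and DMSO as no toxicity.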
S2 tox – viability counter-screen for ATXN expression inhibitors. hit rate 0.49% among 400,000. Potency, µM (titrated, usually from 56.7 µM), most hits filed as cytotoxic. S2 cells (HEK-293 line with an ATXN2-luciferase reporter) viability, CellTiter-Fluor protease fluorescence, 24 h; further: nearly all actives have a fitted effect of over 40% in size
DT40 TDP1 no CPT – qHTS for Inhibitors of human tyrosyl-DNA phosphodiesterase 1 (TDP1): qHTS in cells in absence of CPT; hit rate 15% among 420,000; AID 686978, 2013; Potency, µM (doses to about 46.2 µM), usual class: inhibitors; DT40 Tdp1-/- hTDP1 cells, no CPT, ATP luminescence, 48 h; further: nearly all actives have a fitted effect of over 55% in size
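Camptothecin absent (DMSO only). Human TDP1-complemented DT40 knockout cells, 400 cells/well, 37 °C for minimum 48 hr; ATP measured via CellTiter-Glo, 30 min dark incubation, luminescence.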
TDP1 cell CPT – DT40-hTDP1 cell growth loss with CPT; chicken DT40 Tdp1-/-;hTDP1 cells + 20 nM CPT, ATP luminescence, 48 h; Potency, µM (top dose mostly 46.2 µM), most hits filed as inhibitors; hit rate 12% among 420,000; further: nearly all actives have a fitted effect of over 55% in size
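Chicken DT40 Tdp1-/- cells stably complemented with human TDP1 were seeded at 400 cells/well in medium containing 20 nM camptothecin, exposed to pin-transferred compounds, and grown at 37 °C for at least 48 hr. Viability was read as ATP luminescence.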
TGFb SMAD3 inh – inhibitors of TGF-b signaling. HepG2 CAGA-GFP TGF-b/SMAD3 reporter, GFP fluorescence, 18 h; TGF-beta stimulated, 500 pg/mL final. Potency, µM (doses to about 46.1 µM), usual class: inhibitors. hit rate 1.2% among 410,000. AID 588855; further: nearly all actives have a fitted effect of over 65% in size
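Inhibition of TGF-beta-driven CAGA-GFP reporter expression in HEPG2 cells is measured by cellular GFP fluorescence after 18 h stimulation with 500 pg/mL recombinant TGF-beta in 1% FBS medium at 37 degrees C.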
Numbers stand for hits. Most compounds without a hit are left out; they make up all but 17% or so of the library. The call rests on the fitted dose curve; in most records, active means well fitted curve in the direction sought with a large enough effect; inconclusive means small, poorly fitted or top-dose-only effect, or another doubt; inactive means no such curve, though single readings can be large; an effect the other way counts as inactive or inconclusive.

For COc1ccc2nc(N3C(=O)CNC3=S)sc2c1 the results were ATXN2 expr inh inconclusive, HepG2 tox inactive, S2 tox inconclusive, DT40 TDP1 no CPT 7.3µM, TDP1 cell CPT 7.3µM and TGFb SMAD3 inh inconclusive.
Screening O=C(N/N=C/c1ccc([N+](=O)[O-])o1)c1cc(-c2ccc(-c3ccccc3)cc2)nc2ccccc12 returned ATXN2 expr inh inconclusive, HepG2 tox inactive, S2 tox inconclusive, DT40 TDP1 no CPT 0.46µM, TDP1 cell CPT 4.1µM and TGFb SMAD3 inh inactive.
O=C1NC(=O)C2C1C(c1cccs1)NN2Cc1ccccc1 (stereo not given) was read as ATXN2 expr inh inactive, HepG2 tox inactive, S2 tox inactive, DT40 TDP1 no CPT 29µM, TDP1 cell CPT 29µM and TGFb SMAD3 inh inactive.
CC(C)c1nnc(NC(=O)CCC(=O)NCc2ccc3c(c2)OCO3)s1 was read as ATXN2 expr inh inactive, HepG2 tox inactive, S2 tox inactive, DT40 TDP1 no CPT inactive, TDP1 cell CPT inactive and TGFb SMAD3 inh inactive.
`COc1cccc2sc(Nc3nc(-c4cc5ccccc5oc4=O)cs3)nc12` gave ATXN2 expr inh inactive, HepG2 tox inactive, S2 tox inactive, DT40 TDP1 no CPT 4.6µM, TDP1 cell CPT 4.6µM and TGFb SMAD3 inh inactive.
For CCCCCC(=O)N1C[C@@H](O)[C@H](n2cc(-c3ccc(F)cc3)nn2)C[C@@H]1c1ccc(C)cc1 the results were ATXN2 expr inh inactive, HepG2 tox inactive, S2 tox inconclusive, DT40 TDP1 no CPT 18µM, TDP1 cell CPT inconclusive and TGFb SMAD3 inh 18µM.
`COc1ccc(/C=N/NC(N)=S)cc1OC(=O)c1cccc2ccccc12` gave ATXN2 expr inh inactive, HepG2 tox inactive, S2 tox inactive, DT40 TDP1 no CPT 18.4µM, TDP1 cell CPT 14.6µM and TGFb SMAD3 inh inactive.
`Cc1cc(C)c(NC(=O)Cn2c(=O)n(Cc3ccc(C(=O)NCc4ccco4)cc3)c(=O)c3sccc32)c(C)c1` gave HepG2 tox inactive, DT40 TDP1 no CPT inactive, TDP1 cell CPT inconclusive and TGFb SMAD3 inh 10µM.
Screening CCOC(=O)N1CCN(Cc2ccc3c(c2)OCO3)CC1 returned ATXN2 expr inh inactive, HepG2 tox inactive, S2 tox inactive, DT40 TDP1 no CPT inactive, TDP1 cell CPT inactive and TGFb SMAD3 inh inactive.
Screening COc1ccc(Br)cc1CSC(=N)N returned ATXN2 expr inh inactive, HepG2 tox inactive, S2 tox inactive, DT40 TDP1 no CPT inconclusive, TDP1 cell CPT inconclusive and TGFb SMAD3 inh inactive.
CC(C)NC(=O)Cn1c(=O)nc(-c2ccccc2F)c2cc(Cl)ccc21 was read as HepG2 tox inactive, DT40 TDP1 no CPT 7.3µM, TDP1 cell CPT inactive and TGFb SMAD3 inh inactive.
Screening CCN(CC)S(=O)(=O)c1ccc(N2CCOCC2)c(NC(=O)c2cc(C)cc(C)c2)c1 returned ATXN2 expr inh inactive, HepG2 tox inactive, S2 tox inactive, DT40 TDP1 no CPT 18.4µM, TDP1 cell CPT 7.31µM and TGFb SMAD3 inh inactive.
CC1CCCCC1NC(=O)Cn1cc([N+](=O)[O-])ccc1=O (stereo not given) was read as HepG2 tox inactive, S2 tox inactive, DT40 TDP1 no CPT inactive, TDP1 cell CPT inactive and TGFb SMAD3 inh inactive.
For CCN(C(=O)c1ccc(S(=O)(=O)N(C)C)cc1)C(C)C(=O)Nc1ccc(C)cc1 (stereo not given) the results were ATXN2 expr inh inactive, HepG2 tox inactive, S2 tox inactive, DT40 TDP1 no CPT inactive, TDP1 cell CPT inactive and TGFb SMAD3 inh inactive.
For N#Cc1ccc(COc2ccc(CCO)cc2-n2nc3ccccc3n2)cc1 the results were ATXN2 expr inh inactive, HepG2 tox inactive, S2 tox inconclusive, DT40 TDP1 no CPT 16.4µM, TDP1 cell CPT inconclusive and TGFb SMAD3 inh inactive.
For COc1ccc(CNc2ccnc(-c3ccccc3Cl)n2)c(OC)c1 the results were DT40 TDP1 no CPT 23µM and TDP1 cell CPT inconclusive.
O=C(NCc1cccs1)c1ccc(-c2ccc(F)c(F)c2)c2ccoc12 was read as ATXN2 expr inh inactive, HepG2 tox inactive, S2 tox inactive, DT40 TDP1 no CPT 10µM, TDP1 cell CPT 12µM and TGFb SMAD3 inh inactive.
For O=C(Nc1ccc2nc(SCC(=O)N3CCCC3)sc2c1)c1ccc(F)cc1 the results were HepG2 tox inactive, DT40 TDP1 no CPT inactive, TDP1 cell CPT inactive and TGFb SMAD3 inh inactive.
CN(C(=O)CSc1nc2ccccc2n1CC(=O)N(C)c1ccc(F)cc1)c1ccccc1 was read as ATXN2 expr inh inactive, HepG2 tox inactive, S2 tox inconclusive, DT40 TDP1 no CPT 21µM, TDP1 cell CPT 18µM and TGFb SMAD3 inh inactive.
Screening CCOC(=O)C1=C(C)NC(C)=C(C(=O)OCC)C1C(=O)OCC(=O)N1c2ccccc2CC1C (stereo not given) returned ATXN2 expr inh inactive, HepG2 tox inactive, S2 tox inconclusive, DT40 TDP1 no CPT 18µM, TDP1 cell CPT inconclusive and TGFb SMAD3 inh inactive.
`CCN(CC1CCCN(CCc2cccc(OC)c2)C1)C(=O)C=C(C)C` (stereo not given) gave ATXN2 expr inh inactive, HepG2 tox inactive, S2 tox inactive, DT40 TDP1 no CPT inactive, TDP1 cell CPT inactive and TGFb SMAD3 inh inactive.
O=C(/C=C/c1ccccc1F)c1cccc([N+](=O)[O-])c1 was read as HepG2 tox 14.1µM, S2 tox inconclusive, DT40 TDP1 no CPT 20.6µM, TDP1 cell CPT inconclusive and TGFb SMAD3 inh inconclusive.
`C=C1C=C(C(F)F)n2ncc(C(=O)NCCc3ccc(Cl)cc3)c2N1` gave HepG2 tox inactive, DT40 TDP1 no CPT inconclusive, TDP1 cell CPT 12.6µM and TGFb SMAD3 inh inactive.
`CCCCCCNC(=O)N1C/C=C\C(c2ccc(OC)cc2)N(Cc2ccc(F)cc2)C(=O)C1` (stereo not given) gave ATXN2 expr inh inactive, HepG2 tox inactive, S2 tox inactive, DT40 TDP1 no CPT 23.1µM, TDP1 cell CPT inconclusive and TGFb SMAD3 inh inconclusive.
